Shown are actives, neighbours in structure and some others; about 12% of the full set was active somewhere.
SARS PLP yeast – blocks SARS-CoV papain-like protease in a yeast assay; S. cerevisiae expressing SARS-CoV PLpro, growth rescue; Potency, µM (top dose mostly 32.9 µM), for inactives: at the top dose activity, positive = growth rescue, most hits filed as activators; hit rate 0.19% among 330,000; AID 485353; note: potency is the fitted concentration of half-maximal effect; 0% is about no effect; nearly all actives have a fitted effect of over 55% in size
NS1 inh – blocks influenza NS1 protein function. Potency, µM (titrated, usually from 46.1 µM), inactives show at the highest dose activity, positive = more growth. AID 2326. hit rate 0.4% among 270,000; note: potency is the fitted concentration of half-maximal effect; actives are rising curves; nearly all actives have a fitted effect of over 50% in size
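OD600 was taken as the measure of yeast growth restored by compound in an NS1-expressing S. cerevisiae strain. Cells had been washed out of glucose medium and diluted 1:100 into galactose -URA medium, pH 6.0.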
Shiga inhibitor – inhibitors of Shiga toxin in Vero cells; Vero cells, Shiga toxin protein synthesis inhibition reporter; inhibition, % at 38.7 µM; hit rate 9.2% among 290,000; in the data active = inhibition mostly above about 28%, no sharp cut-off; inactive = mostly below about 43%; note: 0% is about no effect
CHX counter-1 – counter-screen hit for Shiga toxin inhibitors, cycloheximide | cell reporter, cycloheximide protein synthesis inhibition counterscreen | max response, % | hit rate 12% among 300,000; in the data active = max response mostly above about 13%, no sharp cut-off; inactive = mostly below about 14%; note: read at 38.3 µM for the half of the compounds with a filed dose; 0% is about no effect
CHX counter-2 – affects protein synthesis reporter in cycloheximide counter-screen | shares compounds with Shiga inhibitor | AID 2318 | hit rate 3% among 510 | Potency, µM (series often up to 38.3 µM), without a hit: at the top dose activity (activation), most hits filed as activators | Cycloheximide counterscreen, protein synthesis reporter, Shiga toxin assay; note: potency is the fitted concentration of half-maximal effect; 0% is about no effect
Flu NS1 inh – validation of influenza NS1 protein function inhibitors | shares compounds with NS1 inh | influenza NS1 function cell assay, 15-point titration | activity change, negative = inhibition, % at 32.9 µM | 1,400 tested, under 10 active | AID 492980; note: 0% is about no effect
Numbers without * were called inactive; ? = inconclusive; / = no result given; + = active, no number; ! = not active in a repeat. Unless noted, calls come from the whole dose curve.

SMILES	SARS PLP yeast	NS1 inh	Shiga inhibitor	CHX counter-1	CHX counter-2	others
CCn1cc(C(=O)NCc2ccccc2Cl)cn1	-7%	16%	+	8	0%
Cn1c(-[n+]2c(-c3ccccc3)cc(-c3ccccc3)cc2-c2ccccc2)nc2cc([N+](=O)[O-])ccc21	-39%	-11%	42*	12	-3%
CC(C)NC(=O)c1ccc(OC2CSC2)cc1	-6%	-6%	29*	-3	?
Cc1sc(NC(=O)CCCC(=O)O)c(C(N)=O)c1-c1ccccc1	-1%	/	74*	9	?
Cc1cc(NC(=O)CCC(=O)N(CC(=O)NC2CCCC2)c2cccc(F)c2)no1	3%	?	-14	1	/	Flu NS1 inh=-7
O=C(Nc1ccccc1)c1ccc[nH]1	-12%	-1%	40*	-2	4%
COCCCNC(=O)C(C)N1c2cccc3cccc(c23)S1(=O)=O (centres undefined)	1%	-7%	-1	-1	/
Cc1ccccc1OCCCN1C(=O)C(=O)c2cccc(C)c21	-39%	-119%	28*	6	-1%
CCCOC(=O)c1ccc(NC(=O)c2c(Cl)ccc(Cl)c2OC)cc1	-60%	-22%	-3	-2	/
COc1ccc(-c2nc3c(-c4ccccc4)cnn3cc2C)cc1F	1%	2%	-6	-2	/
O=c1[nH]c(=O)n(Cc2ccco2)c2c1C(C(F)(F)F)(C(F)(F)F)N=C(c1ccc(F)cc1)N2	10%	14%	67*	5	-1%
NNC(=O)c1ccc(NS(=O)(=O)c2ccc(Br)cc2)cc1	-1%	7%	28*	2	4%
COc1cccc(-c2noc(CCC(=O)NCCc3ccccc3)n2)c1	-4%	-10%	49*	11	8%
COc1ccccc1CNc1nc2ccccc2n1CCN1CCCCC1	4%	-2%	66*	10	-4%
O=C(Cn1cc2c(n1)CCCCC2)Nc1ccccc1Br	-1%	-7%	73*	11	-1%
O=C(CSc1nnc(-c2ccccn2)o1)Nc1ccccc1C(F)(F)F	-5%	4%	63*	6	4%
CCC(=O)N1CCc2cc(S(=O)(=O)NC(C(=O)N3CCN(c4ccc(F)cc4)CC3)C(C)C)ccc21 (centres undefined)	1%	-1%	17*	-3	-3%
Cn1ccnc1SCC(=O)NCC(=O)Nc1ccc(F)c(F)c1F	0%	/	/	/	/
COCCCn1c(SCC(=O)OC2CCCCC2)nnc1-c1cccs1	2%	-10%	86*	-1	-2%
O=C(Nc1nc2ccc(S(=O)(=O)N3CCCCC3)cc2s1)c1ccncc1	1%	10µM*	2	-4	/	Flu NS1 inh=-28
CN(Cc1ccccc1)C(=O)COC(=O)CCC(=O)c1ccc(F)cc1	0%	/	/	/	/
O=C(NCc1ccccc1)C1CCCC1	1%	28%	21*	6	4%
c1ccc(Cn2nnnc2C(c2ccccc2)N2CCN(c3nc4ccccc4s3)CC2)cc1 (centres undefined)	-2%	10µM*	10	-2	/	Flu NS1 inh=-14
NS(=O)(=O)c1ccc(NC(=O)CCC(=O)c2ccc(Cl)s2)cc1	-2%	7%	-16	-3	/
CCOC(=S)SCC(=O)N1CCc2ccccc2C1C1C(=O)CC(C)(C)CC1=O (centres undefined)	-23%	-7%	-12	-8	/
SMILES	SARS PLP yeast	NS1 inh	Shiga inhibitor	CHX counter-1	CHX counter-2	others
Cc1ccccc1NS(=O)(=O)c1ccc(C(=O)NCCCN2CCCC2=O)cc1	2%	/	/	/	/
Cc1ccc(-c2csc(NC(=O)c3ccc(C)o3)n2)cc1	-64%	-12%	71*	9	1%
O=C(N/N=C/c1ccccn1)c1ccc(NC(=O)c2cccc([N+](=O)[O-])c2)cc1	0%	/	9	0	/
O=C(NCCN1CCOCC1)C(=O)NCC1OCCN1S(=O)(=O)c1ccccc1 (centres undefined)	-3%	-66%	12*	9	-1%
CC(C)c1nnc(NC(=O)CSc2nc3ccccc3s2)s1	4%	-69%	50*	3	1%
C=CCc1cc(C)ccc1OCC(O)CN1CCN(c2ccccc2)CC1 (centres undefined)	-6%	-16%	33*	-2	0%
COc1ccc(C(=O)C2CCCN(C(=O)c3ccc(F)cc3)C2)cc1OC (centres undefined)	-5%	-22%	-5	-2	/
O=C(NCCNC(=O)c1ccccc1Cl)c1ccco1	0%	-2%	10	3	/
CCOC(=O)c1ccc(NC(=S)N2CCC(C(N)=O)(N3CCCCC3)CC2)cc1	0%	0%	-1	9	/
O=C(Nc1nc(N2C(=O)c3ccccc3C2=O)n(-c2ccccc2)n1)c1ccccc1	3%	-6%	35*	11	-2%
COc1cc(O)c2c(c1)oc(=O)c1c3cc(O)c(O)cc3oc21	/	/	33*	21*!	8%
CN1CCN(C(=O)c2cccn(Cc3c(Cl)cccc3Cl)c2=O)CC1	2%	2%	-5	-6	/
Cc1cccc(NC(=O)CSc2nnc([C@@H](N)Cc3c[nH]c4ccccc34)o2)c1C	2%	11µM*	1	-2	/	Flu NS1 inh=15
O=C(Oc1ccc(Cl)c2cccnc12)N1CCCCC1	5%	-16%	35	12	/
Cc1ccc(/C=N/NC(=O)C(O)c2ccccc2)o1 (centres undefined)	-1%	-4%	26	5	/
COc1ccc(NC(=O)CC(=O)Nc2ccc(OC)cc2OC)c(OC)c1	1%	?	-10	1	/	Flu NS1 inh=2
O=C(CN1C(=O)CN=C(c2ccccc2)c2ccccc21)NCc1ccco1	1%	-4%	44*	7	-2%
O=C(c1cc(-c2ccncc2)nc2ccccc12)N1CCN(c2ccc(N3CCOCC3)nn2)CC1	9%	?	26	2	/	Flu NS1 inh=-33
CC(=O)Nc1ccc2c(c1)CCCC2	-3%	-6%	20*	-3	0%
Cc1nnc(SCC(=O)NCc2ccccc2F)c2nn(-c3ccc(Cl)cc3)c(C)c12	/	/	-1	-13	/
COc1ccc(NC(=O)COC(=O)Cn2nnc3ccccc32)cc1	-1%	/	-6	-4	/
O=C(/C=C/C#Cc1cccc(NS(=O)(=O)c2ccccc2)c1)NO	/	/	65*	13	0%
CCOC(=O)C1(CCCc2ccccc2)CCN(C(=O)CCn2cncn2)CC1	0%	-3%	39*	8	3%
CC(=O)c1ccccc1Oc1ncnc(N)c1[N+](=O)[O-]	0%	3%	29*	2	0%
COc1ccc(CNCC(=O)Nc2sccc2C#N)cc1	-1%	4%	52*	13	2%
O=C(O)COc1ccc(/C=C/c2nc(-c3ccccc3O)n[nH]2)cc1	0%	15%	/	7	/
COC(=O)[C@@]1(Cc2ccc(F)cc2)[C@H]2c3cc(C(=O)N4CCCC4)n(CCc4ccc(O)c(O)c4)c3C[C@H]2CN1C(=O)c1ccccc1	7%	8.9µM*	53*	7	1%	Flu NS1 inh=4
